# From PubChem BioAssay
# Calls of active or inactive are those of the source. Unless noted, how the calls were made is not given here.
# Experiments:
# [1] = compounds binding Alexa647 anti-His antibody – biochemical, small-molecule microarray, 635 nm fluorescence, artefact control for SMM control protein annotation, primary screen (AID 1128); details: higher = more signal;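 further: score merges feature fluorescence with signal-to-noise for each printed compound spot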
# [2] = tested on: Human papillomavirus type 1a E7 protein (residues 1-88); assay: HPV1a E7 small-molecule binders, primary screen, biochemical, small-molecule microarray, residues 1-88, 635 nm (AID 1129); details: small-molecule microarray binding, fluorescence 635 nm; higher = more signal
# [3] = biological target: Focal adhesion kinase 1 (Homo sapiens) (UniProt Q05397); assay: PTK2 protein binding on printed compound slides – biochemical, small-molecule microarray, 635/667 nm fluorescence, BSA, DTT, primary screen (AID 1130); details: 635 nm fluorescence, higher = more signal;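 further: composite of spot emission at 667 nm and signal to noise over triplicate slides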
# Sequence of Focal adhesion kinase 1 (Homo sapiens) (Q05397 whole entry, looked up): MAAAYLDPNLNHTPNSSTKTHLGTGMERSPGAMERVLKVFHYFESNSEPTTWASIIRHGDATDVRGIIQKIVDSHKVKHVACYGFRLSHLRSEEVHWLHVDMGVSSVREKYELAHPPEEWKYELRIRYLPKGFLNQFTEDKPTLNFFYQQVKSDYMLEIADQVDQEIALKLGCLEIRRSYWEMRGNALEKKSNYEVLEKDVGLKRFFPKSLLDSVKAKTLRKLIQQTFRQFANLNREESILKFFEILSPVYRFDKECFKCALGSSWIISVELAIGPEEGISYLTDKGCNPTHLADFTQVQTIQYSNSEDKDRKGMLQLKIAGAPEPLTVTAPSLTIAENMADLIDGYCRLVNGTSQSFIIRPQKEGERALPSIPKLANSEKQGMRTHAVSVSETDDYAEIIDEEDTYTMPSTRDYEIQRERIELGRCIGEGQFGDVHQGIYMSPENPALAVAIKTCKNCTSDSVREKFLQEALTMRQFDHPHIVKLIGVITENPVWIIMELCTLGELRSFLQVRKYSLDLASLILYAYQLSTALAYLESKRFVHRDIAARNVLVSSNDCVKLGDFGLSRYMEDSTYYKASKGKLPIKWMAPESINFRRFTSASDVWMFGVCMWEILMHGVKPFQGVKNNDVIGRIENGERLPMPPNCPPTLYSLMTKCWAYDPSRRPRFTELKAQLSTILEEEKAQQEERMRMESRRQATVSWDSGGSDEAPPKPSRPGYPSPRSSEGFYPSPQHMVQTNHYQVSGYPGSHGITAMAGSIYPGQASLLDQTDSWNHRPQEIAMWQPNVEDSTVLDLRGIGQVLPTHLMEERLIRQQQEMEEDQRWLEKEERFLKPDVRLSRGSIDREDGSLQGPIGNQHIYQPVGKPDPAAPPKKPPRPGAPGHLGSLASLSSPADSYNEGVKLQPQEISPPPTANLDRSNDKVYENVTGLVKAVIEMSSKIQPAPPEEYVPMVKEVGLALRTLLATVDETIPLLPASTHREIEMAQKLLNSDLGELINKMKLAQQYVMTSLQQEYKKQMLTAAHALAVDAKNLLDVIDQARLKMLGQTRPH
# [4] = tested on: Fibrinogen (Alexa647-labelled); assay: Alexa647-fibrinogen binding to printed small molecules – biochemical, small-molecule microarray, 635/667 nm fluorescence, artefact control for SMM control-protein annotation, profiling panel (AID 1131); details: fibrinogen-A647 binding fluorescence, higher = more signal;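 further: z-score merges 667 nm fluorescence with per-spot signal-to-noise over triplicate slides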
# [5] = biological target: Follistatin (Homo sapiens) (UniProt P19883); assay: FST protein binding to printed compounds – biochemical, small-molecule microarray, 635/667 nm fluorescence, primary screen (AID 1132); details: 635 nm fluorescence, higher = more signal
# Sequence of Follistatin (Homo sapiens) (P19883 whole entry, looked up): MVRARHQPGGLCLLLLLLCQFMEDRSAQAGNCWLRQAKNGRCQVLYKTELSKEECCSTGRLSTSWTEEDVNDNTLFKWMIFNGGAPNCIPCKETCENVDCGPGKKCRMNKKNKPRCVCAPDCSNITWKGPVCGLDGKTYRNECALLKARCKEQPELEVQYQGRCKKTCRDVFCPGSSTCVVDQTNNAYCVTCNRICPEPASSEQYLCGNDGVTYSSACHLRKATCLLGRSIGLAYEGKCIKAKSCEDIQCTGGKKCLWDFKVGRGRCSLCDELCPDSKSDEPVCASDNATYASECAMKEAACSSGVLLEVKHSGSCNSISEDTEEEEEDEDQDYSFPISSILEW
# [6] = biological target: Fibroblast growth factor 2 (Homo sapiens) (UniProt P09038); assay: basic fibroblast growth factor binding to printed compounds – biochemical, small-molecule microarray, 635/667 nm fluorescence, primary screen (AID 1133); details: FGF2, fluorescence 635/667, higher = more signal
# Sequence of Fibroblast growth factor 2 (Homo sapiens) (P09038 whole entry, looked up): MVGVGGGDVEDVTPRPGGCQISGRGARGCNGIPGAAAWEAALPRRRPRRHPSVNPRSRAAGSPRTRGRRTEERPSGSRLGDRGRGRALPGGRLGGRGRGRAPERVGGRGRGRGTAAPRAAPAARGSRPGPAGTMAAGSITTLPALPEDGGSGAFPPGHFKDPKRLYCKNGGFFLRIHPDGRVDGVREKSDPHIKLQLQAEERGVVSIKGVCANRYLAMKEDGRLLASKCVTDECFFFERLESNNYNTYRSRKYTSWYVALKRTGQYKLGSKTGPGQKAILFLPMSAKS
# [7] = JC-1 mitochondrial potential readout, lung cancer cells – cell-based, A549, JC-1 fluorescence, basal, 24 h, 100 nL, profiling panel (AID 1138); details: higher = more signal;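 further: A549 lung adenocarcinoma cells under basal conditions with no added stimulus; test concentration not given here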
# Lefty1 = Lefty1 protein binding to printed compounds – biochemical, small-molecule microarray, 635/667 nm fluorescence, primary screen (AID 1139); details: fluorescence 635/667, higher = more signal
# [8] = tested on: wheat germ agglutinin (Triticum aestivum), Alexa647-labelled; assay: Alexa647-WGA lectin binding to printed small molecules – biochemical, small-molecule microarray, 635/667 nm fluorescence, artefact control for SMM control-protein annotation, profiling panel (AID 1140); details: WGA-A647 binding, 635 nm fluorescence, higher = more signal;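 further: score merges 667 nm feature emission with signal to noise over triplicate slides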
# [9] = biological target: Luciferin 4-monooxygenase (Photinus pyralis) (UniProt P08659); assay: inhibition of purified Photinus pyralis luciferase – biochemical, luminescence, purified enzyme, 2006 set, primary screen (AID 1141); details: purified firefly luciferase, SteadyGlo luminescence, 30 min; higher = more signal, called active from +8 up or from −8 down;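 further: cell-free assay with purified firefly luciferase at 100 ng per well in PBS; test concentration not given here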
# Sequence of Luciferin 4-monooxygenase (Photinus pyralis) (P08659 whole entry, looked up): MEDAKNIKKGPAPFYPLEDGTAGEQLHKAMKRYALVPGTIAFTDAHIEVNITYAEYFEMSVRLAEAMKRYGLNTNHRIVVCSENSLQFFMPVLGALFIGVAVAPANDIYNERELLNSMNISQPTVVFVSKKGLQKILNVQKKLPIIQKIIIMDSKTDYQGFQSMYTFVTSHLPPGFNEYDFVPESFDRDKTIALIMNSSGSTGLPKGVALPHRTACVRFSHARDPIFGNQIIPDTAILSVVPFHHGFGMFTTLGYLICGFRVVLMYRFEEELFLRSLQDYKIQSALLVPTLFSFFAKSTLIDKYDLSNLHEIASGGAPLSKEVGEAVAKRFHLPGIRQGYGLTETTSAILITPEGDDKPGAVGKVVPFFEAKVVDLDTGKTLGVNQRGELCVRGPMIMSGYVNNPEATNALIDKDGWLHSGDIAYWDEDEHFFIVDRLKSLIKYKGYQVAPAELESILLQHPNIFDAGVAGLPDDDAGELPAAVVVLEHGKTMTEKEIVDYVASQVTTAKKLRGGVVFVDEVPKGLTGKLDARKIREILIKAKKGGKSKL
# [10] = tested on: Wnt5a (protein binding on small-molecule microarray); assay: small molecules binding Wnt5a protein – biophysical, small-molecule microarray, 635/667 nm fluorescence, primary screen (AID 1142); details: 635 nm fluorescence, higher = more signal;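 further: fluorescence read at 667 nm with signal to noise per printed feature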
# [11] = ATP-based viability of Huh7 replicon cells – cell-based, CellTiter-Glo luminescence, basal, 48 h, cytotoxicity control for HCV replication inhibitor project, primary screen (AID 1143); details: higher = more signal, called active from +8 up or from −8 down;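 further: Huh7 hepatoma cells carrying a hepatitis C replication reporter with no stimulus; test concentration not given here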
# [12] = Pseudomonas biofilm growth suppression – PAO1 strain, BacTiter-Glo luminescence, LB-PBS, primary screen (AID 1144); details: P. aeruginosa PAO1 biofilm, 12 h, higher = more signal
# [13] = basal CRE-LacZ reporter activity in PC12 – cell-based, unstimulated, primary screen (AID 1145); details: no forskolin, luminescence, 4.5 h, higher = more signal, called active from +8 up or from −8 down
# [14] = forskolin-driven CRE-LacZ activity in PC12 – cell-based, CRE-LacZ reporter, forskolin-stimulated, primary screen (AID 1146); details: luminescence, 4.5 h, higher = more signal, called active from +8 up or from −8 down;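 further: PC12 cells with 6xCRE LacZ reporter stimulated by forskolin 10 µM; beta-galactosidase reporter signal reflecting CREB driven transcription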
# [15] = biological target: Streptavidin (Streptomyces avidinii) (UniProt P22629); assay: compounds binding control protein streptavidin – biophysical, small-molecule microarray, 635/667 nm fluorescence, artefact control for SMM compound annotation, primary screen (AID 1147); details: higher = more signal;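 further: signal reflects streptavidin binding to arrayed compounds as a control protein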
# Sequence of Streptavidin (Streptomyces avidinii) (P22629 whole entry, looked up): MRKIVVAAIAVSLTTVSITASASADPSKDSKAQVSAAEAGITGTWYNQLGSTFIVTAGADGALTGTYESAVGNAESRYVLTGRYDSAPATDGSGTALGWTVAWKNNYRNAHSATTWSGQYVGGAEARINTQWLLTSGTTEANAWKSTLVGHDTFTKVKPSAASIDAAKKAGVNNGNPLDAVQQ
# [16] = probe aInhba binding on compound microarray – biochemical, small-molecule microarray, 635/667 nm fluorescence, primary screen (AID 1148); details: higher = more signal;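 further: score merges 667nm spot fluorescence with signal-to-noise for antibody binding to printed compounds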
# Torsin-1A (Homo sapiens) [17] = biological target: Torsin-1A (Homo sapiens) (UniProt O14656); assay: TOR1A wild-type binding on microarray – cell lysate, small-molecule microarray, lysate, 635/667 nm, primary screen (AID 1149); details: COS7 hTOR1A-WT lysate, 635 nm fluorescence, higher = more signal
# Sequence of Torsin-1A (Homo sapiens) (O14656 whole entry, looked up): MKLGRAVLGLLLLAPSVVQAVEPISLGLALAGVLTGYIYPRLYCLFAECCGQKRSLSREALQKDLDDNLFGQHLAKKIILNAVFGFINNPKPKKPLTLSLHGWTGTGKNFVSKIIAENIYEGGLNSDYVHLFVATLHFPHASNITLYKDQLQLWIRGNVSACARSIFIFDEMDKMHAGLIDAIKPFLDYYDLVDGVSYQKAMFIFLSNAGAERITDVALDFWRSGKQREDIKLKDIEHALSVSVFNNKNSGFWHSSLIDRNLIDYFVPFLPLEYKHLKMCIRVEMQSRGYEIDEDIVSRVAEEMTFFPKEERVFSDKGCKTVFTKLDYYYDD
# Torsin-1A (Homo sapiens) [18] = biological target: Torsin-1A (Homo sapiens) (UniProt O14656); assay: torsin A mutant lysate binding on microarrays – cell lysate, small-molecule microarray, COS7 lysate, 635/667 nm fluorescence, primary screen (AID 1150); details: COS7 hTOR1A mutant lysate, 635 nm fluorescence, higher = more signal;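 further: score pools 667 nm emission and signal to noise measuring lysate protein binding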
# [19] = tested on: Sonic hedgehog protein (Shh); assay: Sonic hedgehog microarray binding compounds – biochemical, small-molecule microarray, 635/667 nm fluorescence, primary screen (AID 1151); details: 635 nm fluorescence, higher = more signal;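 further: Shh protein binding to compounds spotted on small-molecule microarray slides; score combines spot fluorescence intensity with signal-to-noise across triplicate slides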
Compound,composite z-score [1],composite z-score [2],composite z-score [3],composite z-score [4],composite z-score [5],composite z-score [6],z-score [7],composite z-score (Lefty1),composite z-score [8],z-score [9],composite z-score [10],z-score [11],z-score [12],z-score [13],z-score [14],composite z-score [15],composite z-score [16],composite z-score (Torsin-1A (Homo sapiens) [17]),composite z-score (Torsin-1A (Homo sapiens) [18]),composite z-score [19]
NC(=O)NCC#Cc1ccc2c(c1)[C@]1(C(=O)N2)[C@H](c2ccc(OCCO)cc2)N2[C@H](c3ccccc3)[C@H](c3ccccc3)OC(=O)[C@H]2[C@@H]1C(=O)N1CCN(c2ncccn2)CC1,-0.192,0.973,0.0718,0.879,1.34,0.502,-1.1,1.08,0.444,-1.33 (inactive),0.132,0.342 (inactive),-0.724 (inactive),-0.491 (inactive),-0.301 (inactive),-0.373,0.15,0.539,0.673,1.5
COc1ccc([Si](C)(C)[C@@H]2[C@@H](CC(=O)N3Cc4ccccc4C[C@H]3CO)O[C@]3(C(=O)N(Cc4cccc(N5CCCCC5=O)c4)c4ccccc43)[C@H]2C)cc1,1.02,1.13,0.739,0.641,1.36,1.57,-0.96,1.5,0.676,0.227 (inactive),0.41,-3.71 (inactive),0.723 (inactive),1.88 (inactive),-0.136 (inactive),0.287,0.17,0.652,0.101,1.76
COc1ccc([Si](C)(C)[C@H]2[C@H](CCn3cc(CCO)nn3)O[C@@]3(C(=O)N(Cc4cccc(N5C(=O)c6cccc7cccc5c67)c4)c4ccccc43)[C@@H]2C)cc1,0.246,1.05,0.124,0.497,0.958,0.691,-0.338,1.21,0.878,-1.54 (inactive),0.16,-7.3 (inactive),-1.11 (inactive),11 (active),-1.3 (inactive),0.99,-0.018,1.33,1.22,1.37
O=C1C2C=CC(C(O)c3ccc(Br)cc3)N(Nc3ccccc3)C2C(=O)N1c1ccccc1 (stereo not given),0.0876,1.14,0.081,0.572,0.52,-0.364,0.0103,-0.51,1.09,0.296 (inactive),-0.0007,0.198 (inactive),-0.95 (inactive),0.24 (inactive),0.35 (inactive),1.47,0.147,-0.0004,-0.0172,-0.146
COCCOC(=O)N1C(=O)[C@@]2(c3cc(C#Cc4ccc(OC)cc4)ccc31)[C@H](C(=O)N1CCc3cc(OC)c(OC)cc3C1)[C@H]1C(=O)O[C@H](c3ccccc3)[C@H](c3ccccc3)N1[C@@H]2c1ccc(O)cc1,1.13,1.21,0.226,0.753,1.25,1.17,-0.406,0.606,0.659,-1.35 (inactive),0.783,-0.637 (inactive),0.693 (inactive),-0.0688 (inactive),0.236 (inactive),0.802,1.06,0.58,0.984,0.813
C[N+](C)(C)CCCC[C@@H]1NC(=O)[C@@H]2C[C@H](C(=O)NCCCCCNC(=O)CS)[C@H](c3cccc(OCCO)c3)N2C1=O,0.664,0.14,0.0046,0.909,1.25,1.5,1.71,0.272,0.134,-1.68 (inactive),0.623,-0.192 (inactive),0.152 (inactive),0.688 (inactive),0.478 (inactive),0.0879,0.0636,0.628,0.186,1.38
